Compound activity: PubChem, Johns Hopkins Ion Channel Center
CHT inh: inhibitors of human choline transporter CHT; High affinity choline transporter 1 (Homo sapiens), Q9GZV3; CHT-expressing cells, membrane potential dye, choline response; hits give low values; B-score at 10 µM; 310,000 tested, 0.86% active;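 active means B-score over 3 SD under the library average, and starting fluorescence ratio not unusually high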;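 further: choline stimulus applied at its EC90 after an EC20 pre-addition; B-score computed on integrated fluorescence ratio after choline addition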
CHT allo act: CHT positive allosteric modulators, primary screen, cell-based, membrane potential dye, choline EC20; 310,000 tested, 0.49% active; CHT-expressing cells; hits give high values; LV-AA mutant CHT in HEK293 cells; B-score at 10 µM;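 active means initial fluorescence not abnormally high and integrated response B-score, plate-corrected, over 3 SD above library mean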
ANO1 block: TMEM16A chloride channel inhibitors, primary screen, cell-based, HTS; normalized B-score (activity score, 25-100; higher = stronger inhibition) at 10 µM; HEK293 TMEM16A/YFP iodide influx fluorescence, ionomycin; Anoctamin-1 (Mus musculus), Q8BHY3; 310,000 tested, 1.2% active;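 active means ratio plate-corrected score three or more library SD toward inhibition, starting fluorescence score within five deviations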;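 further: score derived from kinetic fluorescence span divided by baseline fluorescence per well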
TMEM16A act: TMEM16A chloride channel activators or potentiators, primary screen, cell-based, HTS. Anoctamin-1 (Mus musculus), Q8BHY3. HEK293 TMEM16A/YFP-H148Q/I152L, iodide quench fluorescence; hits give low values. B-score at 10 µM. 340,000 tested, 0.3% active. AID 623877, 2012;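 active means fluorescence-ratio B-score plate-corrected deviation score at least 3 library SD below zero, with starting fluorescence score within 5 deviations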;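 further: channel opened by trigger with iodide after compound preincubation; score built on the fluorescence ratio of max minus min over baseline; more negative score means more quench and so TMEM16A activation or potentiation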
CHT activ conf: CHT activators, confirmation, cell-based, membrane potential dye, duplicate. shares compounds with CHT allo act. CHT-expressing cells, membrane potential dye fluorescence (FDSS); % of choline EC20–EC90 response window; HEK293 expressing CHT LV-AA mutant; choline added at its EC20. activation, % at 10 µM. 2,500 tested, 91% active;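 active means primary screen active, with duplicate mean activation above negative control mean plus 3 SD, cut at about 11% in these data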
HEK293 MP dye: membrane potential response in parental HEK293 cells, counter-screen for CHT activator project, cell-based, membrane potential dye; shares compounds with CHT allo act; membrane potential dye fluorescence (FDSS); measured after EC20 choline addition; ratio readout change at 10 µM, hits read low; 2,500 tested, 62% active;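 active means duplicate-averaged ratio beyond 3 SD from buffer wells, up or down, though filed actives are nearly all decreases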
TMEM16A reconf: TMEM16A chloride channel inhibitors, confirmation, cell-based, re-confirmation; shares compounds with ANO1 block; HEK293 TMEM16A/YFP-H148Q, iodide quench fluorescence; ionomycin added to raise cell calcium; inhibition, % at 10 µM; 2,300 tested, 39% active;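 active means mean duplicate percent inhibition, scaled so buffer wells are 0 and the reference blocker 100, over three buffer SD above buffer mean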
HEK293 Ca mobil: calcium mobilization in TMEM16A/YFP HEK293 cells, confirmation, counter-screen for TMEM16A inhibitor project. shares compounds with ANO1 block. Fluo4 calcium mobilization. calcium response (% of ionomycin), % at 10 µM. 2,300 tested, 2% active. AID 652231, 2013;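 active means duplicate-averaged calcium signal over 20% of the ionomycin maximum, relative to buffer baseline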;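 further: each well's signal is peak minus trough fluorescence divided by its pre-addition baseline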
YFP-HEK293 quench: iodide YFP quench changes in parental YFP-HEK293, counter-screen for TMEM16A inhibitor project, cell-based | shares compounds with ANO1 block | ionomycin | YFP ratio F(max-min)/F0 at 10 µM | 2,300 tested, under 10 active;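 active means yellow fluorescent protein signal ratio exceeding the buffer control mean by over 5 SD of those controls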;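 further: ratio is mean of duplicate wells from kinetic YFP trace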
ClC-1 inh: ClC-1 chloride channel inhibition, selectivity assay for TMEM16A inhibitor project, cell-based, voltage-dependent ClC-1; ratio percent, % at 10 µM; CHO ClC-1-YFP, iodide influx fluorescence quench; iodide control reads 0, buffer control 100; 2,300 tested, under 10 active; shares compounds with ANO1 block;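 active means duplicate-mean ratio percent above the mean of iodide-only control wells, which defines zero, plus 5 of their SD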;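 further: higher percent means stronger block of ClC-1 iodide influx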
Target sequence (P35524 whole entry, looked up): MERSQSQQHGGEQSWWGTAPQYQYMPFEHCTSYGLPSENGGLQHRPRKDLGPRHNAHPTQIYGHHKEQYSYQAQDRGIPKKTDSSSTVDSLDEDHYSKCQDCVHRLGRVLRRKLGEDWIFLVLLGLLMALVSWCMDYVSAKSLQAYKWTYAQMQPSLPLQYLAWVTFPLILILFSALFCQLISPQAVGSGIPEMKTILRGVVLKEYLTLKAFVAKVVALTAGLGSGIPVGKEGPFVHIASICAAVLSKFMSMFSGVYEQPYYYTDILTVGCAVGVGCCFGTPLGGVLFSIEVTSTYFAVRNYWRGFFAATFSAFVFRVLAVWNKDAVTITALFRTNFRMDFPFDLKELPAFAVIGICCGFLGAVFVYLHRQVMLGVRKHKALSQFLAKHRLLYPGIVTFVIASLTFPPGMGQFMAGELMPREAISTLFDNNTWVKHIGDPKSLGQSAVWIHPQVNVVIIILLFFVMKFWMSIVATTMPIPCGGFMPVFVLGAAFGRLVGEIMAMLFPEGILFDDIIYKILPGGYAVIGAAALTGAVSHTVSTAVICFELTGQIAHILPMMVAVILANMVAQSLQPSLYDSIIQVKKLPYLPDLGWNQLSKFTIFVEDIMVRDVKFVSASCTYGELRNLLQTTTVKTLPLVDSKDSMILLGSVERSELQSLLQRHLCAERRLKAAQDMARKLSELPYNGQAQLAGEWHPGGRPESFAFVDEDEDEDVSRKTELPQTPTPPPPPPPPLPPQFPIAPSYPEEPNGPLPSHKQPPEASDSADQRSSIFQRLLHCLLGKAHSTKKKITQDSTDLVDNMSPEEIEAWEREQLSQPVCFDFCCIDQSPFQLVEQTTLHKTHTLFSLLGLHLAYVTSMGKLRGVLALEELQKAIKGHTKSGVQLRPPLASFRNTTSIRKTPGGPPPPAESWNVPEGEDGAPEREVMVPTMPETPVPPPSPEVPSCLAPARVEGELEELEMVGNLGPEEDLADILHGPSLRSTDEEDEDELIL
Numbers stand for hits; 0 = inactive; - = no result shown. Hits are enriched below; roughly 2.3% of the tested compounds scored in any of these assays.

SMILES	CHT inh	CHT allo act	ANO1 block	TMEM16A act	TMEM16A reconf	HEK293 Ca mobil	YFP-HEK293 quench	ClC-1 inh	others
Cc1nn2c3ccccc3n(C)c2nc1=O	0	0	0	0	-	-	-	-
O=C(NCc1ccco1)C1CCN(C(=O)c2ccc(Cl)cc2)CC1	-	-	-	0	-	-	-	-
Cc1ccc2cc(C#N)c(NCCCNC(=O)C3CCCO3)nc2c1 (stereo unspecified)	0	0	25	0	0	0	0	0
CCn1c(C)c(C(C)=O)c(N2CCCC2)nc1=S	0	0	0	0	-	-	-	-	CHT activ conf=0;HEK293 MP dye=0
CC1(C)c2ccccc2-c2nc3ccccc3cc2C1N1CCOCC1 (stereo unspecified)	-	-	-	0	-	-	-	-
Cn1c(=O)c2c(ncn2CCNC2=NCCCCC2)n(C)c1=O	0	0	0	0	-	-	-	-
CCOc1ccc(NC(=O)C2CCC(C)(C(=O)O)C2(C)C)cc1 (stereo unspecified)	0	0	25	0	0	0	0	0
Cc1c(NC(=O)C(C)Sc2ccccc2)c(=O)n(-c2ccccc2)n1C (stereo unspecified)	0	0	0	0	0	0	0	0
Cc1cccc(N(C)S(=O)(=O)c2ccc(-c3cc(C)no3)s2)c1	0	0	25	0	0	0	0	0	CHT activ conf=39;HEK293 MP dye=0
CCOC(=O)c1ccccc1NC(=O)c1nc2nccc(C)n2n1	0	0	25	0	0	0	0	0
Cn1c(Cc2ccccc2)nnc1SCC(=O)Nc1cccc(S(=O)(=O)NC2=NCCCCC2)c1	0	0	0	0	-	-	-	-
Cc1cc(=O)[nH]c(SCC(=O)Nc2ccccc2C#N)c1C#N	0	0	0	0	-	-	-	-
Cc1sc2c(=O)n3c(nc2c1C(=O)NCCCN1CCOCC1)CCCCC3	0	6.9	100	0	0	0	0	0	CHT activ conf=51;HEK293 MP dye=-40
O=C(NC1(C(F)(F)F)Oc2ccccc2O1)N1CCCC1	0	6.6	100	0	0	0	0	0	CHT activ conf=0;HEK293 MP dye=0
Cc1cc(C)nc(/N=C(\N)Nc2ccc(SC(F)F)cc2)n1	0	0	100	0	0	32%	0	0	CHT activ conf=46;HEK293 MP dye=-49
CC(C)C(=O)c1cc2c(cc1NC(=O)c1ccccc1)OCCO2	0	0	100	0	0	0	0	0
Cc1cc(=O)[nH]c(SCC(=O)NN(c2ccccc2)c2ccccc2)n1	0	0	0	0	-	-	-	-
Cc1cccc(N(C)Cc2nnc(-c3cccc(Br)c3)o2)c1	0	0	0	0	-	-	-	-
COc1ccccc1CNc1cc(CSc2ccc(Cl)cc2)nc(C)n1	0	0	25	0	-	-	-	-	CHT activ conf=22.7;HEK293 MP dye=0
CCCc1cc(C(=O)NCc2ccccc2)no1	0	0	100	0	0	0	0	0
Cn1cc(CN2CCN(CC(C)(C)C)C(CCO)C2)c2ccccc21 (stereo unspecified)	0	0	0	0	-	-	-	-
N#CCCCSc1nnc(CSc2nc3ccccc3s2)n1-c1ccccc1	0	0	0	0	-	-	-	-
C=CCn1c(SCC(=O)O)nnc1-c1cccc(Cl)c1	0	6.6	0	0	-	-	-	-	CHT activ conf=0;HEK293 MP dye=0
CCNC(=O)NC(=O)COC(=O)CCCc1nc2ccccc2s1	0	0	0	0	-	-	-	-
CC(=O)Nc1ccc(-c2nnc(SCC(=O)Nc3ccc4c(c3)oc3ccccc34)n2C)cc1	0	0	0	0	-	-	-	-
SMILES	CHT inh	CHT allo act	ANO1 block	TMEM16A act	TMEM16A reconf	HEK293 Ca mobil	YFP-HEK293 quench	ClC-1 inh	others
CN1CCN(CC(=O)Nc2nc(-c3ccccc3)cs2)CC1	0	0	0	0	-	-	-	-
O=C(NCc1ccc(N2CCCC2=O)cc1)Nc1cccc(Cl)c1	0	0	25	0	0	0	0	0
CC(=O)CSc1ncnc2c1cnn2-c1ccccc1	0	0	0	0	-	-	-	-
COn1c(C)c(C(C)=O)c2c3nonc3ccc21	0	0	0	0	-	-	-	-
CC(=O)c1ccc(N2CCN(S(=O)(=O)c3ccc4c(c3)CC(C)N4C(C)=O)CC2)cc1 (stereo unspecified)	0	0	25	0	26%	0	0	0
Cc1nc2ccc(NC(=O)c3ccc(=O)[nH]c3)cc2s1	0	0	0	0	-	-	-	-	CHT activ conf=33;HEK293 MP dye=-39
NS(=O)(=O)c1ccc(CCNc2nc(CN3CCOCC3)nc3sc4c(c23)CCC4)cc1	0	0	0	0	-	-	-	-
COc1cc(OC)cc(C(=O)N[C@H](C(=O)OCC(=O)NC(=O)c2cccn2C)C(C)C)c1	0	0	0	0	-	-	-	-
O=C(Cn1cnc2c(nnn2-c2ccc(F)cc2)c1=O)N1CCCC1	0	0	0	0	-	-	-	-
CCN(Cc1ccncc1)Cc1cn(C)nc1-c1ccc(Oc2ccccc2)cc1	0	0	100	0	0	0	0	0	CHT activ conf=19;HEK293 MP dye=0
CC(C)c1ccc(OCc2ccc(C(=O)N3CCCC3)o2)cc1	0	7.08	25	0	53.0%	0	0	0
CC(=O)Nc1ccc(NS(=O)(=O)c2ccc3c(c2)oc(=O)n3C)cc1	0	0	0	0	-	-	-	-
CCOC(=O)Cc1c(C)nc(N)[nH]c1=O	0	0	0	0	-	-	-	-
O=[N+]([O-])c1ccc(N2N=C(c3ccco3)CC2c2ccccc2)cc1 (stereo unspecified)	0	0	0	0	27.0%	0	0	0
